“And” between values parts separate entries of the source, which are not always exact repeats. Identical values can stand only once. Results filed as inconclusive are left out. The source made the active and inactive calls. Unless noted, calls follow the shape of the dose curve; as a rule, active = well fitted curve in the direction sought with a large enough effect in the repeat runs; inconclusive = weak or mixed curves; inactive = no such curve, though single readings can be large; an effect the other way counts as inactive or inconclusive.
Tests used:
[1] = qHTS assay to identify small molecule antagonists of the glucocorticoid receptor (GR) signaling pathway - cell viability counter screen (AID 720693); also: nearly all actives have a fitted effect of over 55% in size; also: potency is read from the fitted curve at half-maximal effect
[2] = qHTS assay for identifying genotoxic compounds that show differential cytotoxicity against isogenic chicken DT40 cell lines with known DNA damage response pathways - wild type cell line (AID 743012); also: nearly all actives have a fitted effect of over 60% in size; also: potency is read from the fitted curve at half-maximal effect
In short: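 Wild-type DT40 cells (300/well) exposed to compounds for 40 hours at 37 C/5% CO2. Viability read by CellTiter-Glo luminescence after 30 min at room temperature.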

[3] = qHTS assay for identifying genotoxic compounds that show differential cytotoxicity against isogenic chicken DT40 cell lines with known DNA damage response pathways - Rev3 mutant cell line (AID 743014); also: nearly all actives have a fitted effect of over 55% in size; also: potency is read from the fitted curve at half-maximal effect
[4] = qHTS assay for identifying genotoxic compounds that show differential cytotoxicity against isogenic chicken DT40 cell lines with known DNA damage response pathways - Rad54/Ku70 mutant cell line (AID 743015); also: nearly all actives have a fitted effect of over 60% in size; also: potency is read from the fitted curve at half-maximal effect
[5] = qHTS assay to identify small molecule antagonists of the androgen receptor (AR) signaling pathway - cell viability counter screen (AID 743033; also: nearly all actives have a fitted effect of over 45% in size; also: potency is read from the fitted curve at half-maximal effect)
[6] = molecular target: Androgen receptor (Homo sapiens) (UniProt P10275); assay: qHTS assay to identify small molecule agonists of the androgen receptor (AR) signaling pathway (AID 743036; active = well fitted activation curve with a large enough effect in the signal ratio in the repeat runs, with a control signal flat, not every such curve was filed as active; the % refers to the signal ratio)
In short: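 Activation was read as beta-lactamase FRET signal from LiveBLAzer B/G substrate, added for 2 h at room temperature. Before that, GeneBLAzer AR-UAS-bla GripTite (HEK293) cells had 16 h compound exposure at 37C.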

[7] = molecular target: Androgen receptor (Homo sapiens) (UniProt P10275); assay: qHTS assay to identify small molecule antagonists of the androgen receptor (AR) signaling pathway using the MDA cell line (AID 743042; also: nearly all actives have a fitted effect of over 55% in size)
In short: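 Antagonist mode: compounds plus R1881 agonist added to MDA-kb2 AR-luc cells, incubated 16 h at 37C. Luciferase reporter luminescence quantified, with multiplexed CellTiter-Fluor readout for cell viability.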

[8] = qHTS assay to identify small molecule antagonists of the thyroid receptor (TR) signaling pathway (AID 743065); also: nearly all actives have a fitted effect of over 55% in size; also: potency is read from the fitted curve at half-maximal effect; as to activity, negative = inhibition: series mostly up to about 70 µM
In short: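 Antagonism measured as loss of luciferase signal in GH3 cells stably carrying a TRE-luciferase reporter, co-treated with compound and T3 (1 nM final) for 23.5 h at 37 C. Viability was read in the same well by CellTiter-Fluor.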

[9] = tested on: thyroid hormone receptor (rat, GH3 cells); assay: qHTS assay to identify small molecule agonists of the thyroid receptor (TR) signaling pathway (AID 743066; calls by dose curve)
[10] = qHTS assay to identify small molecule antagonists of the estrogen receptor alpha (ER-alpha) signaling pathway - cell viability counter screen (AID 743074; calls by dose curve;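 also: HEK293 cells carrying ER-alpha-UAS-bla reporter stimulated with 17beta-estradiol; nearly all actives have a fitted effect of over 45% in size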)
[11] = qHTS assay to identify small molecule antagonists of the estrogen receptor alpha (ER-alpha) signaling pathway using the BG1 cell line - cell viability counter screen (AID 743081);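 also: compound given together with 17beta-estradiol as the ER stimulus; nearly all actives have a fitted effect of over 45% in size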; also: potency is read from the fitted curve at half-maximal effect; as to activity change, negative = cytotoxicity: series mostly up to about 70 µM
[12] = qHTS assay to identify aromatase inhibitors - cell viability counter screen (AID 743084); also: potency is read from the fitted curve at half-maximal effect
[13] = qHTS assay to identify small molecule antagonists of the androgen receptor (AR) signaling pathway using the MDA cell line - cell viability counter screen (AID 743041; also: nearly all actives have a fitted effect of over 45% in size; also: potency is read from the fitted curve at half-maximal effect)
In short: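 R1881-driven MDA-kb2 AR-luc cells, 3,000/well, were dosed with library compounds for 16 h; cell health came from CellTiter-Fluor fluorescence in the reporter wells.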

[14] = qHTS assay to identify small molecule antagonists of the thyroid receptor (TR) signaling pathway - cell viability counter screen (AID 743064); also: nearly all actives have a fitted effect of over 50% in size; also: potency is read from the fitted curve at half-maximal effect
In short: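 In-well cytotoxicity read by CellTiter-Fluor (30 min, 37 C) following 23.5 h exposure of GH3 cells bearing a TRE-luciferase sensor. Compounds were added alongside 1 nM (final) T3 to drive TR transactivation.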

[15] = molecular target: Estrogen receptor (Homo sapiens) (UniProt P03372); assay: qHTS assay to identify small molecule agonists of the estrogen receptor alpha (ER-alpha) signaling pathway using the BG1 cell line (AID 743079); also: nearly all actives have a fitted effect of over 20% in size; also: potency is read from the fitted curve at half-maximal effect
[16] = molecular target: Estrogen receptor (Homo sapiens) (UniProt P03372); assay: qHTS assay to identify small molecule agonists of the estrogen receptor alpha (ER-alpha) signaling pathway (AID 743075; calls by dose curve)
[17] = qHTS assay to identify small molecule antagonists of the estrogen receptor alpha (ER-alpha) signaling pathway using the BG1 cell line (AID 743080; calls by dose curve;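 also: BG1 cells stimulated with 17beta-estradiol alongside compound; series mostly up to about 70 µM; nearly all actives have a fitted effect of over 25% in size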)
In short: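 Luciferase inhibition measured with ONE-Glo after 30 min at RT in BG1Luc4E2 cells given test compounds and 17beta-estradiol for 21.5 h at 37 C; CellTiter-Fluor viability read in the same wells beforehand.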

Aromatase (Homo sapiens) = Aromatase (Homo sapiens) (UniProt P11511); assay: qHTS assay to identify aromatase inhibitors (AID 743083); also: nearly all actives have a fitted effect of over 55% in size; also: potency is read from the fitted curve at half-maximal effect; as to activity, negative = inhibition: series mostly up to about 70 µM
[18] = molecular target: Estrogen receptor (Homo sapiens) (UniProt P03372); assay: qHTS assay to identify small molecule antagonists of the estrogen receptor alpha (ER-alpha) signaling pathway (AID 743069; active = well fitted curve in the direction sought with a large enough effect in the signal ratio in the repeat runs, not every such curve was filed as active; the % refers to the signal ratio)
In short: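 Compound effects are measured against 17beta-estradiol stimulation in HEK293 cells with a UAS-controlled beta-lactamase reporter for ER-alpha. Exposure lasts 18 hr at 37C; LiveBLAzer B/G FRET substrate follows for 2 hr at room temperature.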

[19] = molecular target: Androgen receptor (Homo sapiens) (UniProt P10275); assay: qHTS assay to identify small molecule agonists of the androgen receptor (AR) signaling pathway using the MDA cell line (AID 743040; also: nearly all actives have a fitted effect of over 20% in size)
In short: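 After a 5 h incubation at 37C and 0% CO2, MDA-kb2 reporter cells were dosed with compounds in DMSO and kept 16 h under the same conditions. Luciferase activity was then read as luminescence with ONE-Glo.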
% is scaled to controls: 0 for no effect and ±100 for the full control effect.

Chain of Androgen receptor (Homo sapiens) (P10275 whole entry, looked up): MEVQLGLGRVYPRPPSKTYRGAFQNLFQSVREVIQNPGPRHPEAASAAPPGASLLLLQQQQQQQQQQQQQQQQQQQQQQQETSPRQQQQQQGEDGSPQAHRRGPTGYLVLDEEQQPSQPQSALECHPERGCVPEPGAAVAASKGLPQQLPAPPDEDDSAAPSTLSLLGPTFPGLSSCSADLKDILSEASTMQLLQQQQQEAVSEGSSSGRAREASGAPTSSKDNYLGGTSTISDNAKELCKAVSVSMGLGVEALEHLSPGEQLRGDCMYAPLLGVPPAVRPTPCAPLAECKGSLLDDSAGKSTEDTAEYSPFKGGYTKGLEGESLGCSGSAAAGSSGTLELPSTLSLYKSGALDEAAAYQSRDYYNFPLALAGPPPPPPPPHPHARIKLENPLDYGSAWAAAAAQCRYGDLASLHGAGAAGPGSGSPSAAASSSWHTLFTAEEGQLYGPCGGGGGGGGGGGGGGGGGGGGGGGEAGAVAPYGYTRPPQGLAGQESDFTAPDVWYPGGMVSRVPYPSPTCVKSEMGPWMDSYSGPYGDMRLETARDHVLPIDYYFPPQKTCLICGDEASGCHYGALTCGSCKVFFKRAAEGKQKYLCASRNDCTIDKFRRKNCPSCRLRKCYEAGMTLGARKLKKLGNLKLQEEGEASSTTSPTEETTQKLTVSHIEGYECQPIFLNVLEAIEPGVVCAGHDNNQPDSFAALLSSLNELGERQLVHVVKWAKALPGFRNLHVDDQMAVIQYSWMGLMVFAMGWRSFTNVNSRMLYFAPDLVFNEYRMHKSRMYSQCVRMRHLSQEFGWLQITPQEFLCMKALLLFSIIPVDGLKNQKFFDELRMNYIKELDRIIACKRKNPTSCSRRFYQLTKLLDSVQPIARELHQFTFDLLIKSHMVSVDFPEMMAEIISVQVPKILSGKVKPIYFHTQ
Chain of Aromatase (Homo sapiens) (P11511 whole entry, looked up): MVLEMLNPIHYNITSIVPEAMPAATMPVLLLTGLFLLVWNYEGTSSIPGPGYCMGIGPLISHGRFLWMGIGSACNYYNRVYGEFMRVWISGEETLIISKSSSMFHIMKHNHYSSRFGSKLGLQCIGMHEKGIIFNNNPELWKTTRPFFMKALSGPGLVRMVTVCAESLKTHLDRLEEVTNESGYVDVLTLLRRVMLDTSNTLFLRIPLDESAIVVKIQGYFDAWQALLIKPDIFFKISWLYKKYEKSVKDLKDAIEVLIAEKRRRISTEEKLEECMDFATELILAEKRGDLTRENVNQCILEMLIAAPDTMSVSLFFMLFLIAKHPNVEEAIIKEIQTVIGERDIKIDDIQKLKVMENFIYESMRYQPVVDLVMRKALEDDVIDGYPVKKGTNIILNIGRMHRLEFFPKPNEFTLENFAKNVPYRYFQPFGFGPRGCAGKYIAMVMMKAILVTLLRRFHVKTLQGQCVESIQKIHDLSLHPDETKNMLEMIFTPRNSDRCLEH
Chain of Estrogen receptor (Homo sapiens) (P03372 whole entry, looked up): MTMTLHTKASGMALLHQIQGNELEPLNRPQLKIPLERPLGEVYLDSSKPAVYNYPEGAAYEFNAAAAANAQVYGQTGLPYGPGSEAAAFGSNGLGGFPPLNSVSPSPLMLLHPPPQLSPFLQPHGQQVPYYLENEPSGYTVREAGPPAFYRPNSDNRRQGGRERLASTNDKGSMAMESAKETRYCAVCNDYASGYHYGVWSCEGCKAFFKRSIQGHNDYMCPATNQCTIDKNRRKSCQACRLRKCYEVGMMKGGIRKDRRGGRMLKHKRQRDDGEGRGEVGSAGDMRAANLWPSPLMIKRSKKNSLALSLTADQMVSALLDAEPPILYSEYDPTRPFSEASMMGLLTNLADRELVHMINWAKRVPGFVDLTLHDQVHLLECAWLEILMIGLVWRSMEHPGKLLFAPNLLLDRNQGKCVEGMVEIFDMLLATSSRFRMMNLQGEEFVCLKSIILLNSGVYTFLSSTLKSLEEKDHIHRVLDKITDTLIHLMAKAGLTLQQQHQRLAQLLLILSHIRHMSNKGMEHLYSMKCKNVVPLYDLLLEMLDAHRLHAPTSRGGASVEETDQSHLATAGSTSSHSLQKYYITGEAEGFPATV

Nc1ccc(N)c2c1C(=O)c1ccccc1C2=O
inactive: Potency [1] | Potency [5] | Potency [6] | Potency [7] | Potency [9] | Potency [10]
active: Potency [2] 17.2 µM | Potency [3] 27.3 µM | Potency [4] 7.7 µM | Potency [8] 24.3 µM | Potency [11] 24.3 µM | Potency [12] 17.2 µM

Brc1c2ccccc2cc2ccccc12
active: Potency [15] 30.9 µM
inactive: Potency [1] | Potency [2] | Potency [3] | Potency [4] | Potency [5] | Potency [13] | Potency [14] | Potency [8] | Potency [9] | Potency [10] | Potency [11] | Potency [12]

O=C1c2ccccc2S(=O)(=O)N1CCCCN1CCN(c2ncccn2)CC1
inactive: Potency [1] | Potency [2] | Potency [3] | Potency [4] | Potency [5] | Potency [13] | Potency [14] | Potency [8] | Potency [9] | Potency [10] | Potency [16] | Potency [15] | Potency [17] | Potency [11] | Potency (Aromatase (Homo sapiens)) | Potency [12]

CNCCCN1c2ccccc2CCc2ccccc21
inactive: Potency [1] | Potency [5] | Potency [6] | Potency [13] | Potency [7] | Potency [10] | Potency [16] | Potency [15] | Potency [17] | Potency [11] | Potency (Aromatase (Homo sapiens)) | Potency [12]
active: Potency [2] 4.52 µM | Potency [3] 16 µM | Potency [4] 11.4 µM | Potency [14] 8.04 µM | Potency [8] 12.7 µM

O=C1OC(=O)C2C3C=CC(C3)C12 (centres undefined)
inactive: Potency [1] | Potency [2] | Potency [3] | Potency [4] | Potency [5] | Potency [13] | Potency [14] | Potency [8] | Potency [9] | Potency [10] | Potency [11] | Potency (Aromatase (Homo sapiens)) | Potency [12]

C=CC(=O)OCCOCCOCCOCCOC(=O)C=C
active: Potency [1] 49.2 µM and 48.5 µM | Potency [2] 13.8 µM and 12.1 µM | Potency [3] 8.68 µM and 6.06 µM | Potency [4] 12.3 µM and 9.6 µM | Potency [5] 24.7 µM | Potency [13] 30.4 µM | Potency [14] 15.4 µM and 17.1 µM | Potency [8] 15.4 µM and 27.1 µM | Potency [11] 61.4 µM | Potency (Aromatase (Homo sapiens)) 15.4 µM and 17.1 µM | Potency [12] 13.8 µM and 19.2 µM
inactive: Potency [9] | Potency [10] | Potency [16]

CN(C)c1ccc(CCO)cc1
inactive: Potency [1] | Potency [2] | Potency [3] | Potency [4] | Potency [5] | Potency [13] | Potency [14] | Potency [8] | Potency [9] | Potency [18] | Potency [10] | Potency [16] | Potency [15] | Potency [17] | Potency [11] | Potency (Aromatase (Homo sapiens)) | Potency [12]

CN(C)c1ccc(C(c2ccccc2)c2ccc(N(C)C)cc2)cc1
inactive: Potency [1] | Potency [5] | Potency [6] | Potency [13] | Potency [7] | Potency [14] | Potency [9] | Potency [10] | Potency [11] | Potency (Aromatase (Homo sapiens)) | Potency [12]
active: Potency [2] 6.86 µM | Potency [3] 6.86 µM | Potency [4] 8.63 µM | Potency [8] 24.3 µM

O=C(O)CNCC(=O)O
inactive: viability change, negative = cytotoxic [1] -8.93% [at 7.04 µM] | activity change, negative = cytotoxicity [2] 8.65% [at 8.52 µM] | activity, negative = cytotoxicity [3] -2.98% [at 8.53 µM] | activity change, negative = cytotoxicity [4] 1.1% [at 8.55 µM] | activity change, negative = cytotoxicity [5] 1.48% [at 7.04 µM] | activation [6] -0.671% [at 6.9 µM] | activity change [19] 1.91% [at 8.47 µM, hits give high values] | viability change, negative = cytotoxic [13] -11.9% [at 8.47 µM] | activity change, negative = inhibition [7] 1.72% [at 8.47 µM] | activity change, negative = cytotoxic [14] 2.43% [at 8.44 µM] | activity, negative = inhibition [8] -3.78% [at 8.44 µM] | activation [9] -1.57% [at 8.08 µM] | activity, negative = inhibition [18] -6.23% [at 6.71 µM] | activity, negative = cytotoxicity [10] -3.67% [at 6.72 µM] | activation [16] -4.82% [at 6.71 µM] | activation [15] 2.44% [at 8.47 µM] | activity change, negative = inhibition [17] 0.887% [at 8.47 µM] | activity change, negative = cytotoxicity [11] -9.74% [at 8.47 µM] | activity, negative = inhibition (Aromatase (Homo sapiens)) 14.5% [at 8.47 µM] | activity change, negative = cytotoxicity [12] -0.604% [at 8.47 µM]

OC[C@H]1O[C@@H](OCCc2ccc(O)cc2)[C@H](O)[C@@H](O)[C@@H]1O
inactive: Potency [1] | Potency [2] | Potency [3] | Potency [4] | Potency [5] | Potency [13] | Potency [14] | Potency [8] | Potency [9] | Potency [18] | Potency [16] | Potency [15] | Potency [17] | Potency [11] | Potency (Aromatase (Homo sapiens)) | Potency [12]

COc1cc2nc(N(C)CCCNC(=O)C3CCCO3)nc(N)c2cc1OC (centres undefined)
inactive: Potency [1] | Potency [2] | Potency [3] | Potency [4] | Potency [5] | Potency [13] | Potency [14] | Potency [8] | Potency [9] | Potency [10] | Potency [16] | Potency [15] | Potency [17] | Potency [11] | Potency (Aromatase (Homo sapiens)) | Potency [12]

C=CCOC(=O)CCC1CCCCC1
inactive: Potency [1] | Potency [2] | Potency [3] | Potency [4] | Potency [5] | Potency [13] | Potency [14] | Potency [8] | Potency [9] | Potency [10] | Potency [11] | Potency (Aromatase (Homo sapiens))

NCC(=O)O
inactive: Potency [1] | Potency [2] | Potency [3] | Potency [4] | Potency [5] | Potency [13] | Potency [14] | Potency [8] | Potency [9] | Potency [18] | Potency [16] | Potency [15] | Potency [17] | Potency [11] | Potency (Aromatase (Homo sapiens)) | Potency [12]

O=C1CCC(=O)O1
inactive: Potency [1] | Potency [2] | Potency [3] | Potency [4] | Potency [5] | Potency [13] | Potency [14] | Potency [8] | Potency [9] | Potency [18] | Potency [10] | Potency [16] | Potency [15] | Potency [17] | Potency [11] | Potency (Aromatase (Homo sapiens)) | Potency [12]

From PubChem BioAssay (Tox21)
